# Test results published in PubChem BioAssay (Tox21).
# Records with an inconclusive call do not appear. Where a call stands in place of a potency, no number is given. A number with no mark means an inactive call. Active and inactive are the calls of the source. The call rests on the fitted dose curve.
# Experiment: qHTS assay to identify small molecule agonists of the AP-1 signaling pathway - cell viability counter screen (AID 1159525); further: nearly all actives have a fitted effect of over 55% in size
# Conditions: ME-180 (cervical carcinoma) AP-1-bla cells viability, ATP luminescence, 5 h; series mostly up to 76.8 µM
# Description: National Center for Advancing Translational Sciences [NCATS]
# NIH Chemical Genomics Center [NCGC]
# U.S. Environmental Protection Agency [EPA]
# National Institutes of Environmental Health Sciences [NIEHS]
# National Toxicology Program [NTP]
# U.S. Food and Drug Administration [FDA]
# Activator protein-1 (AP-1), a transcription factor, plays an important role in tumor genesis by regulating genes involved in cell proliferation, differentiation, apoptosis, and angiogenesis. AP-1 activity is induced by a complex network of signaling pathways that involves extracellular signals, such as growth factors. The AP-1 protein complex formed from c-Fos and c-Jun binding to the AP-1 response element results in transcriptional activation of genes containing such elements within their promoter.
# Low molecular weight molecules have been discovered and developed to modulate various components of these signaling pathways, for example, MAP kinase inhibitors. However, many points of pathway modulation remain untested due to the lack of chemical probes making this signaling locus of general interest.
# Using a beta-lactamase reporter-gene under control of the AP-1 response element, a cell-based assay [CellSensor(TM) AP-1-bla ME-180 developed by Invitrogen Corp.] was used to measure EGF-induced signaling. The Tox21 10K library compounds were measured for their ability to positively modulate the action of EC50 EGF on reporter gene activity. Compounds were screened in a 15-pt titration series in 1536-well format. The cytotoxicity of the Tox21 compound library against this cell line was tested in parallel by measuring the intra cellular ATP content in the same wells.
# Tox21 Assay Protocol Summary:
# 2500 cells/5uL in Opti-MEM medium containing 0.5% dialyzed FBS, 0.1 mM NEAA, 1 mM sodium pyruvate and 10 mM HEPES was dispensed into 1536-well black wall/clear bottom plates using a Multidrop dispenser and cells were cultured at 37 degrees Celsius overnight. Next day 23 nL of compounds dissolved in DMSO, positive controls or DMSO were delivered to each well using a pin tool. The plates were incubated at 37 degrees Celsius for 5 hours. 1 uL of LiveBLAzerTM B/G FRET substrate (Solution A+B+C+D) was added to each well using a Flying Reagent Dispenser. After incubated at room temperature for 2.5 hours the plates were measured on an EnVision plate reader at Excitation 405nm, Emission1=460nm and Emission 2=530nm. The %Activity was determined from the ratio of 460nm/530nm.
# After the plates were read for Beta-Lactamase assay on Envision; 3 ul Cell Titer Glo (Promega) was added to measure the cytotoxicity and the plates were then incubated at RT in dark for 30 min. The luminescence was read on ViewLux (Perkin Elmer, Shelton, CT) using 6 sec exposure. ViewLux data was expressed as relative luminescence units.
# For primary data analysis, raw plate reads for each titration point were first normalized relative to […] EGF control (100%) and DMSO only wells (basal, 0%).
# For primary data analysis for viability assay, raw plate reads for each titration point were first normalized Tetra n-octyl ammonium bromide control (-100%) and DMSO (control, 100%).
# Potency means the concentration at half of the fitted maximal effect.
SMILES,Potency,"viability change, negative = cytotoxic"
S=c1[nH]c2ccccc2s1,inactive,–
COc1cc(-c2nc(NC(=O)c3cc4cc(C)cc(C)c4n3CC(=O)O)sc2CCC2CCCCC2)c(OC)cc1Cl,28.3 µM (active),–
CCCCCCCC/C=C\CCCCCCCCOCCO,25.4 µM (active),–
CCCCCCCCS(=O)C(C)Cc1ccc2c(c1)OCO2 (stereo not given),inactive,–
Cc1onc(-c2ccccc2Cl)c1C(=O)N[C@@H]1C(=O)N2[C@@H]1SC(C)(C)[C@@H]2C(=O)O,inactive,–
ON=C1CCCC1,inactive,–
CC(C)C(C)(C)C(C)(C)C(C)(C)S,inactive,–
Nc1nc2ccccc2n1Cc1ccc(F)cc1,inactive,–
C/C=C1/C(=O)C[C@H]2[C@@H]3CCC4=CC(=O)CC[C@]4(C)[C@H]3CC[C@]12C,inactive,–
CCCCN(CCCC)c1ccc(C(=O)c2ccccc2C(=O)O)c(O)c1,inactive,–
C/C(=C(/OCCOc1ccc(Cl)cc1)c1ccc(Cl)cc1Cl)n1ccnc1,inactive,–
O=C(c1ccc(F)cc1)C1CCN(CCn2c(=O)[nH]c3ccccc3c2=O)CC1,inactive,–
CC[C@H]1O[C@]2(CC[C@@H]1C)C[C@@H]1C[C@@H](C/C=C(\C)C[C@@H](C)/C=C/C=C3\CO[C@@H]4[C@H](O)C(C)=C[C@@H](C(=O)O1)[C@]34O)O2,21.7 µM (active),–
O=C(Nc1cccc([N+](=O)[O-])c1)c1cc2ccccc2cc1O,inactive,–
CCN(CC)CCCC(C)Nc1c2ccc(Cl)cc2nc2ccc(OC)cc12 (stereo not given),inactive,–
CC(C)(C)CC(C)(C)c1ccc(O)c(Cc2ccc(Cl)cc2Cl)c1,15.1 µM (active),–
O=C(Oc1ccccc1)c1ccccc1C(=O)Oc1ccccc1,inactive,–
CCCCCCCCCCCCCCCCCC[N+](C)(C)C,49.1 µM (active),–
Cc1nc(-c2ccc3c(c2)CCN(CCC2CCC(NC(=O)/C=C/c4ccc(F)cc4)CC2)CC3)no1 (stereo not given),inactive,–
CC(=O)N1CCN(c2ccc(OC[C@H]3CO[C@](Cn4ccnc4)(c4ccc(Cl)cc4Cl)O3)cc2)CC1,49 µM (active),–

SMILES,Potency,"viability change, negative = cytotoxic"
NC(=O)CC[C@@H]1NC(=O)[C@H](Cc2ccccc2)NC(=O)[C@H](Cc2ccc(O)cc2)NC(=O)CCSSC[C@@H](C(=O)N2CCC[C@H]2C(=O)N[C@@H](CCCN=C(N)N)C(=O)NCC(N)=O)NC(=O)[C@H](CC(N)=O)NC1=O,inactive,–
CN(C)c1ccc(C2(c3ccc(N(C)C)cc3)OC(=O)c3cc(N(C)C)ccc32)cc1,inactive,–
CNCc1cc(F)ccc1Oc1ccc(Cl)c(Cl)c1,inactive,–
Cc1oc(-c2ccccc2)nc1CCC(=O)c1ccc(CC2SC(=O)NC2=O)cc1 (stereo not given),inactive,–
CC1=NC(C)OC1C (stereo not given),inactive,–
CN1CCC(Nc2ncc3ncnc(Nc4ccc(F)c(Cl)c4)c3n2)CC1,inactive,–
COC(=O)c1cc(Cl)ccc1OC,inactive,–
C[C@H](CCC(=O)O)[C@H]1CC[C@H]2[C@@H]3CC[C@@H]4C[C@H](O)CC[C@]4(C)[C@H]3CC[C@]12C,48.8 µM (active),–
O=CC=C(c1ccccc1)c1ccccc1,inactive,–
CCC(N)(CO)CO,inactive,–
Cc1cccc(S(=O)(=O)O)c1C,inactive,–
Nc1ccc(N)c2ccccc12,54.9 µM (active),–
O=[N+]([O-])c1ccccc1Nc1ccccc1,inactive,–
CCOC(=O)O[C@H](C)OC(=O)c1ccc2c(c1)cc(C(=O)NC1CCN(C(C)C)CC1)n2Cc1cc(-c2ccc(Cl)s2)on1,16.2 µM (active),–
CCCCc1oc2ccc(NS(C)(=O)=O)cc2c1C(=O)c1ccc(OCCCN(CCCC)CCCC)cc1,19 µM (active),–
CCN1/C(=C/C=C/c2sc3ccccc3[n+]2CC)Sc2ccccc21,–,-11.9% [at 15.8 µM]
Fc1ccc(C(c2ccc(F)cc2)N2CCN(C/C=C/c3ccccc3)CC2)cc1,inactive,–
[Cl][Au]([Cl])[Cl],inactive,–
CC1=C(/C=C/C(C)=C/C=C/C(C)=C/C=O)C(C)(C)CCC1,34.5 µM (active),–
Fc1ccc([C@@H]2CCNC[C@H]2COc2ccc3c(c2)OCO3)cc1,inactive,–
